# Most compounds without a hit are left out; they make up all but 19% or so of the library.
# DT40 TDP1 no CPT: qHTS for Inhibitors of human tyrosyl-DNA phosphodiesterase 1 (TDP1): qHTS in cells in absence of CPT; DT40 Tdp1-/- hTDP1 cells, no CPT, ATP luminescence, 48 h; Potency, µM (series often up to 46.2 µM), inactives show at the highest dose activity change, negative = growth inhibition, actives largely listed as inhibitors; AID 686978, 2013; actives 15% (n = 420,000); further: potency means the concentration at half of the fitted maximal effect; nearly all actives have a fitted effect of over 55% in size
#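 Readout: luminescence from CellTiter-Glo after 30 min in the dark at RT. Cells: DT40 Tdp1-/- with stable hTDP1, 400/well. Exposure: compounds alone, ≥48 hr, 37 °C.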
# HT1080 IDH1KD tx: qHTS for induction of synthetic lethality in tumor cells producing 2HG: qHTS for the HT-1080-IDH1KD cell line; HT-1080 IDH1 knockdown viability, ATP luminescence, 48 h; actives 2% (n = 360,000); Potency, µM (doses to about 46.1 µM), inactives show at the highest dose activity, negative = toxicity, hits mostly cytotoxic;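 further: potency means the concentration at half of the fitted maximal effect; 0% = DMSO wells and -100% = cell-free medium wells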
#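 Knockdown cells (IDH1KD HT-1080) received compounds 2 h after plating at 750 cells/well and were kept 48 h at 37 °C in 5% FBS RPMI. A CellTiter-Glo luminescence read gave % activity for curve fitting.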
# IL1B secr inh: qHTS for Inhibitors of Inflammasome Signaling: IL-1-beta AlphaLISA Primary Screen. THP-1 LPS/ATP IL-1B secretion, AlphaLISA, 16 h; stronger effect = lower value. activity change, % at 57.5 µM. actives 4.7% (n = 360,000); in the data active means activity change below about -50%; inconclusive means mostly about -30% to -49%
#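 Secreted IL-1B measured by AlphaLISA bead assay after 16 h compound exposure of THP-1 cells; compounds (final up to 57.5 uM) added 1 h before LPS (250 ng/mL) and ATP (1.25 mM) stimulation; lower signal means less secretion.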
# DT40 TDP1 CPT: qHTS for Inhibitors of human tyrosyl-DNA phosphodiesterase 1 (TDP1): qHTS in cells in presence of CPT | chicken DT40 Tdp1-/-;hTDP1 cells + 20 nM CPT, ATP luminescence, 48 h | actives 12% (n = 420,000) | AID 686979, 2013 | Potency, µM (highest dose often 46.2 µM), for the others: at the top dose activity change, negative = growth inhibition, most hits filed as inhibitors; further: potency means the concentration at half of the fitted maximal effect; nearly all actives have a fitted effect of over 55% in size
#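 Cell growth measured by CellTiter-Glo luminescence after a minimum 48 h, 37 C compound exposure with 20 nM CPT in Tdp1-knockout DT40 cells stably expressing hTDP1, seeded 400/well; qHTS titration format.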
# HT1080-NT tox: qHTS for induction of synthetic lethality in tumor cells producing 2HG: qHTS for the HT-1080-NT fibrosarcoma cell line; HT-1080-NT fibrosarcoma viability, CellTiter-Glo ATP luminescence, 48 h; actives 1.6% (n = 360,000); Potency, µM (series often up to 46.1 µM), for the others: top-dose activity, negative = less viability, hits mostly cytotoxic;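 further: NT is the 2HG producing partner of a matched IDH1 knockdown line; potency means the concentration at half of the fitted maximal effect; 0% = DMSO-treated cells and -100% = media-only wells without cells; nearly all actives have a fitted effect of over 55% in size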
#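 Luminescent CellTiter-Glo readout after 48 hours of compound exposure at 37 degrees C defined viability of HT-1080-NT cells. Activity was normalized to DMSO wells and cell-free media wells; concentration-response curves were fitted and assigned curve classes.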
# * hit, by the source's call; ? = inconclusive; . = no result shown. Unless noted, the call rests on the fitted dose curve; in most records, active means well fitted curve in the direction sought with a large enough effect; inconclusive means small, poorly fitted or top-dose-only effect, or another doubt; inactive means no such curve, though single readings can be large; an effect the other way counts as inactive or inconclusive. Unless noted, on the % scale 0 is the no-effect control and ±100 the full control effect.
SMILES,DT40 TDP1 no CPT,HT1080 IDH1KD tx,IL1B secr inh,DT40 TDP1 CPT,HT1080-NT tox
Cc1cc(C)n(C(N)=NC(=O)c2ccccc2)n1,0.2%,8.0%,18.2,5.6%,18.2%
CCCCN1C(=O)C(C(=O)OCC)CC2=C1CCCC2=O (centres undefined),-6.9%,6.5%,17.6,-2.1%,14.6%
CC(C)C(=O)Nc1cccc(COc2ccc(CN(CCc3ccccc3)C(=O)OC(C)(C)C)cc2)c1,13µM*,-8.2%,-28.5,25.9µM*,?
CCCn1c(SCC(N)=O)nc2c(c1=O)C1(CCCC1)Cc1ccccc1-2,9.2%,6.8%,-58.3*,-0.3%,0.6%
Cc1ccc2c(c1)c1c(n2CC(O)Cn2nc(C)c(Br)c2C)C(=O)CCC1 (centres undefined),20.6µM*,-4.3%,0.0,20.6µM*,-1.7%
CCCC(=O)NC(c1ccccc1Cl)c1c(O)ccc2ccccc12 (centres undefined),?,-18.2%,-26.4,?,-14.1%
CC(=O)Nc1ccc(S(=O)(=O)N2CCC(c3nc4c(nnn4Cc4ccccc4Cl)c(=O)[nH]3)CC2)cc1,16.2%,-16.4%,-50.8*,25.7%,-26.6%
CC(C)Cn1c(=O)c2ccccc2n2c(CCC(=O)NC(C)c3ccccc3)nnc12 (centres undefined),-2.4%,.,.,5.6%,.
O=C1CC(c2ccccc2)=Nc2ccccc2N1Cc1ccccc1,-28.2%,-9.7%,-7.9,-8.1%,-15.2%
CCC(C)n1c(SCC(=O)NC2CC2)nc2ccccc2c1=O (centres undefined),?,-6.0%,0.0,?,-6.7%
CCCCCCCCN1C(=O)[C@H](CC(=O)NCc2cccc(C(F)(F)F)c2)C[C@@]2(C(=O)OCC)CCCC=C12,?,14.6µM*,-52.6*,?,-27.0%
O=C(C1CCCN(Cc2ccccc2)C1)N1CCCCC1 (centres undefined),1.2%,10.7%,14.2,7.7%,10.1%
CC(C(=O)Nc1ccccc1)n1nnc2sc3c(c2c1=O)CCCC3 (centres undefined),-89.3%,.,.,?,.
CC(=O)c1ccc(N2CCN(S(=O)(=O)c3ccc4c(c3)CC(C)N4C(=O)C3CCC3)CC2)cc1 (centres undefined),5.8µM*,.,.,7.31µM*,.
CSCCC(=O)Nc1nc(-c2ccccn2)cs1,?,-5.1%,16.5,16.4µM*,-15.5%
Cc1ccccc1-c1nc(-c2ccccn2)no1,?,20.6µM*,-0.8,?,23.1µM*
O=C1c2ccccc2S(=O)(=O)c2cc(N3CCC(C(=O)N4CCCCC4)CC3)ccc21,18.4µM*,-9.0%,-11.0,20.6µM*,5.7%
O=C(NC1CCCCC1)C1c2ccccc2OCC(=O)N1CCc1c[nH]c2ccccc12 (centres undefined),25.9µM*,25.9µM*,0.7,-21.9%,0.0%
CCOc1ccc(C(=O)NC(C(=O)N2CCC2)C(C)C)cc1 (centres undefined),-29.1%,-3.8%,23.8,-22.4%,-6.4%
CC(O)C(NS(=O)(=O)c1ccc2ccccc2c1)C(=O)OCC(=O)Nc1ccccc1OC(F)F (centres undefined),-22.0%,1.0%,-7.5,-13.4%,-8.4%
O=C1N/C(=N\N=C\c2ccc3ncccc3c2)SC1Cc1ccc(SC(F)F)cc1 (centres undefined),-27.1%,14.0%,17.3,-15.0%,-7.1%
O=C(CNS(=O)(=O)c1ccc(Br)cc1)N1CCOCC1,19.1%,3.1%,6.3,-7.0%,-2.2%
CC(=O)Nc1ccc(S(=O)(=O)Nc2cccn(Cc3ccc(C)cc3)c2=O)cc1,?,-11.2%,19.7,?,-0.9%
CC(C)C(=O)NCCc1nc2ccccc2n1CCc1ccccc1,20.6µM*,25.1%,-63.3*,?,0.6%
Cc1cccc(OCc2nnc(SCC(=O)N(C)C3CCCCC3)o2)c1,?,2.3%,-1.6,18.4µM*,-6.1%
SMILES,DT40 TDP1 no CPT,HT1080 IDH1KD tx,IL1B secr inh,DT40 TDP1 CPT,HT1080-NT tox
COc1ccccc1NC(=O)COc1ccc(Br)cc1CO,?,-8.1%,4.5,-36.9%,-2.2%
CCN(C(=O)COC(=O)C1CCN(S(=O)(=O)c2c(Cl)cccc2Cl)CC1)C1CCCCC1,-21.3%,19.7%,18.1,-22.1%,16.4%
O=S1(=O)CCOC[C@H](CC2CCCCC2)N1Cc1cccc(Cl)c1,11.2µM*,0.3%,14.8,14.1µM*,-26.5%
CCOC(=O)/C(C#N)=N/Nc1ccccc1C#N,20.6µM*,-2.2%,48.0,8.2µM*,-3.8%
O=S(=O)(/C=C/c1ccccc1)Oc1ccccc1,16.4µM*,?,-88.9*,25.9µM*,?
Cc1cccc(CN2CCN(C3CN(Cc4ccc([N+](=O)[O-])cc4)S(=O)(=O)C3)CC2)c1 (centres undefined),23.1µM*,?,-7.3,16.4µM*,-6.6%
OCCC1CN(C2CCN(c3ccccc3)CC2)CCN1Cc1ccc(F)c(F)c1 (centres undefined),-21.0%,4.5%,-8.0,-8.4%,10.6%
Cc1cccc2cc(C#N)c(N3CCN(C)CC3)nc12,25.9µM*,?,-27.9,?,-22.3%
NNc1nc(-c2ccccc2Cl)nc2ccccc12,-19.7%,1.2%,-2.4,-29.2%,-6.2%
CC1CCN(c2nc3c(c(=O)[nH]c(=O)n3C)n2CC(C)CSc2nnnn2-c2ccccc2)CC1 (centres undefined),?,8.6%,?,16.4µM*,-3.2%
CC1(c2ccc([N+](=O)[O-])cc2)NC(=O)N(CC(=O)Nc2cccnc2Cl)C1=O (centres undefined),0.8%,-3.9%,2.6,-2.4%,-1.3%
CCCCNC(=O)C1(C)CCCCN1C(=O)c1ccc(C)c(F)c1 (centres undefined),-26.8%,5.0%,40.6,-28.1%,21.9%
Cc1cc(C)c(S(=O)(=O)N2CCOC2CNC(=O)C(=O)NCCCN2CCOCC2)c(C)c1 (centres undefined),-2.2%,5.7%,-8.8,4.3%,-11.1%
Cc1ccc(CCNC(=O)CN2CCN(Cc3ccc(Cl)cc3)C2=O)cc1,?,.,.,-24.9%,.
CC1CCCCN1C(=O)COC(=O)/C=C/c1ccc2ccccc2n1 (centres undefined),?,-11.6%,-54.2*,?,-24.9%
CCOC(=O)Nc1ccc2c(c1)N(C(=O)CCN1CCOCC1)c1ccccc1S2,1.2%,-9.2%,-28.0,?,-11.2%
O=C1[C@H]2[C@@H](c3ccccc3)N[C@]3(CCCN(Cc4ccc(Br)cc4)C3=O)[C@H]2C(=O)N1Cc1ccccc1,23.1µM*,-23.2%,-20.0,?,-25.7%
Cc1ccc(S(=O)(=O)/N=C(\N)Nc2nc(C)c3cc(C)c(C)cc3n2)cc1,?,6.7%,-2.2,23.1µM*,14.3%
C[C@H](CO)N1C[C@H](C)[C@H](CN(C)C(=O)Cc2ccncc2)Oc2ncc(Br)cc2C1=O,4.7%,3.4%,11.6,4.2%,13.1%

# Screens deposited in PubChem BioAssay by National Center for Advancing Translational Sciences (NCATS).
